Some test systems named below: K-562 leukemia; MALME-3M melanoma; MDA-MB-231 breast; RXF 393 renal; SF-268 CNS; SF-295 CNS; SF-539 CNS; UACC-257 melanoma; M14 melanoma; HCT-15 colon; HT29 colon; SNB-19 CNS; U251 CNS; PC-3 prostate; UACC-62 melanoma; LOX IMVI melanoma; SK-MEL-2 melanoma; SK-MEL-5 melanoma; SK-MEL-28 melanoma; SNB-75 CNS.
Common to all, as to assay: NCI-60 one-dose screen, 48 h (100 = growth as untreated, 0 = no growth, -100 = all killed)
Common to all, as to settings: 10 µM unless noted

The panel holds about 83,000 compounds, 20% with a hit somewhere; the sample as a whole holds those more often.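 Negative percent growth values reflect cell death: -40 means 40% of the cells present at the start died, and -100 means all died.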 Values without a mark were called inactive. Active and inactive are the calls of the source. Rule for the calls: active = growth percent below 10; inactive = the rest.

In the case of `CC(C)(C)c1ccc(C(O)CCCN2CCC(C(O)(c3ccccc3)c3ccccc3)CC2)cc1` (configuration not stated), the growth is -39.9% (active) with K-562 leukemia; -78.5% (active) with MALME-3M melanoma; -89.4% (active) in the assay on MDA-MB-231 breast; -97.8% (active) in the assay with RXF 393 renal; -65.6% (active) in the assay with SF-268 CNS; -69.7% (active) with SF-295 CNS. Moreover, the growth in the assay with SF-539 CNS is -76.4% (active); with UACC-257 melanoma, -78.2% (active); in the assay with M14 melanoma, -91.3% (active); with HCT-15 colon, -73.7% (active); in the assay on HT29 colon, -92.7% (active); in the assay with SNB-19 CNS it was 4.49% (active). Further, the growth in the assay on U251 CNS was -85.4% (active); with PC-3 prostate, -4.17% (active); with UACC-62 melanoma it was -98.1% (active); in the assay with LOX IMVI melanoma it was -93.9% (active); with SK-MEL-2 melanoma, -76.1% (active).

As for `CC(C)[O-].CC(C)[O-].CN(CCN(C)Cc1cc(F)cc(F)c1[O-])Cc1cc(F)cc(F)c1[O-].[Ti+4]`, the growth is 8.81% (active) with K-562 leukemia; -55.4% (active) in the assay on MALME-3M melanoma; 11% with MDA-MB-231 breast; -79.1% (active) with RXF 393 renal; 6.13% (active) in the assay on SF-268 CNS; -9.78% (active) in the assay with SF-295 CNS. The growth in the assay with SF-539 CNS is -0.0224% (active); in the assay with UACC-257 melanoma, 17.1%; in the assay with M14 melanoma, -41.9% (active); in the assay on HCT-15 colon, 15.5%; in the assay with HT29 colon, -25.7% (active); in the assay with U251 CNS, 4.7% (active). Further, the growth is 15.9% with PC-3 prostate; -59.5% (active) in the assay on SK-MEL-5 melanoma; -22.8% (active) with UACC-62 melanoma; -39% (active) with LOX IMVI melanoma; -23.3% (active) in the assay on SK-MEL-28 melanoma; -52% (active) in the assay on SK-MEL-2 melanoma.

For the molecule `COc1cc(/C=C/C(=O)N2CCN(C(=O)/C=C/c3ccccc3)CC2)cc(OC)c1OC`, the growth is 97% with K-562 leukemia; 97.8% in the assay with MALME-3M melanoma; 85.6% in the assay on MDA-MB-231 breast; 125% in the assay with RXF 393 renal; 111% with SF-268 CNS; 110% in the assay with SF-295 CNS. Further, the growth in the assay with SF-539 CNS was 107%; in the assay on UACC-257 melanoma it was 102%; in the assay with M14 melanoma, 103%; in the assay with HCT-15 colon, 109%; with HT29 colon, 104%; with SNB-19 CNS, 96.4%. Also, the growth in the assay on U251 CNS was 103%; in the assay with PC-3 prostate, 93.6%; in the assay with SK-MEL-5 melanoma, 106%; in the assay with UACC-62 melanoma it was 100%; in the assay with LOX IMVI melanoma, 107%; in the assay with SK-MEL-28 melanoma it was 110%. Moreover, the growth in the assay with SK-MEL-2 melanoma was 116%.

As to `CCN(CC)CCNc1ccc(Cl)cc1Cl`, the growth with K-562 leukemia is 104%; in the assay with MALME-3M melanoma it was 106%; in the assay on MDA-MB-231 breast it was 118%; in the assay with RXF 393 renal, 103%; in the assay on SF-268 CNS, 101%; in the assay on SF-295 CNS it was 109%. The growth in the assay with SF-539 CNS is 111%; with UACC-257 melanoma, 95%; in the assay on M14 melanoma, 102%; in the assay with HCT-15 colon it was 107%; with HT29 colon, 101%; in the assay on U251 CNS it was 102%. For the same molecule, the growth in the assay on PC-3 prostate was 97.3%; in the assay with SK-MEL-5 melanoma, 103%; in the assay on UACC-62 melanoma it was 112%; in the assay with LOX IMVI melanoma, 102%; in the assay on SK-MEL-28 melanoma, 118%; in the assay with SK-MEL-2 melanoma it was 108%.

In the case of `O=C1/C(=C/c2ccc([N+](=O)[O-])o2)Oc2ccc(Br)cc21`, the growth in the assay on K-562 leukemia was -1.79% (active); in the assay on MALME-3M melanoma, -28.3% (active); with MDA-MB-231 breast, 42.8%; in the assay on RXF 393 renal, -29.6% (active); in the assay with SF-268 CNS, 48.1%; in the assay on SF-295 CNS, 99.4%. Moreover, the growth in the assay with SF-539 CNS was 88%; in the assay on UACC-257 melanoma, 69.1%; with M14 melanoma it was 44.9%; in the assay on HCT-15 colon, 0.437% (active); with SNB-75 CNS, 85.5%; in the assay with SNB-19 CNS, 105%. In addition, the growth in the assay with U251 CNS is 93.6%; in the assay on PC-3 prostate it was 91.3%; in the assay with SK-MEL-5 melanoma, 82.5%; in the assay on UACC-62 melanoma, 34.8%; in the assay with LOX IMVI melanoma it was 5.15% (active); with SK-MEL-28 melanoma, 70.8%. For the same molecule, in the assay on SK-MEL-2 melanoma, the growth was 56.6%.

In the case of `CCOc1cc(-c2ccc[nH]2)[nH]c1/C=C1\N=C(C)C(C(=O)OC)=C1C`, the growth was -55.4% (active) in the assay with K-562 leukemia; -61.1% (active) in the assay with MALME-3M melanoma; -62.6% (active) with MDA-MB-231 breast; -72.5% (active) in the assay with RXF 393 renal; -55.7% (active) in the assay with SF-268 CNS; -69.8% (active) in the assay with SF-295 CNS. Further, the growth is -66.7% (active) in the assay with SF-539 CNS; -56.7% (active) in the assay with UACC-257 melanoma; -59.9% (active) in the assay with M14 melanoma; -27% (active) in the assay on HCT-15 colon; -65% (active) in the assay with SNB-75 CNS; 11.9% in the assay on SNB-19 CNS. The growth was -62.4% (active) in the assay with U251 CNS; -93% (active) in the assay on SK-MEL-5 melanoma; -74.7% (active) with UACC-62 melanoma; -56.5% (active) in the assay with LOX IMVI melanoma; -83.5% (active) in the assay on SK-MEL-28 melanoma.

For the molecule `CCCCCCCCCCCCCCCCCC1=NC(C)(C)CN1CCO`, the growth in the assay on K-562 leukemia was -49.5% (active); in the assay with MALME-3M melanoma, 11.8%; in the assay with MDA-MB-231 breast it was -61.7% (active); with RXF 393 renal, -47.3% (active); with SF-268 CNS, -67.1% (active); with SF-295 CNS, -2.44% (active). The growth is -80.6% (active) in the assay on SF-539 CNS; -10.6% (active) with UACC-257 melanoma; -74.7% (active) in the assay with M14 melanoma; -55.4% (active) in the assay with HCT-15 colon; -44.7% (active) in the assay with HT29 colon; 38.2% in the assay with SNB-19 CNS. Further, the growth in the assay on U251 CNS was -57.9% (active); in the assay on PC-3 prostate, -52.4% (active); in the assay with SK-MEL-5 melanoma, -65.3% (active); in the assay on UACC-62 melanoma it was -77.1% (active); with LOX IMVI melanoma, -67% (active); in the assay on SK-MEL-28 melanoma it was -78% (active). In addition, the growth in the assay on SK-MEL-2 melanoma is -66.2% (active).

Regarding `O=C1CC(C(F)(F)F)=NN1C(=O)c1nn(-c2ccc(Cl)cc2)cc1O`, the growth is 96.7% in the assay with K-562 leukemia; 146% in the assay on MALME-3M melanoma; 81.9% in the assay on MDA-MB-231 breast; 78.1% in the assay on RXF 393 renal; 56.7% in the assay with SF-268 CNS; 81.3% in the assay on SF-295 CNS. The growth in the assay on SF-539 CNS was 82.7%; with UACC-257 melanoma, 111%; in the assay with M14 melanoma it was 88.4%; in the assay with HCT-15 colon, 69.9%; with HT29 colon, 110%; in the assay with SNB-19 CNS, 87.7%. The growth with U251 CNS is 64.9%; in the assay on SK-MEL-5 melanoma, 88.4%; in the assay with UACC-62 melanoma it was 96.4%; in the assay with LOX IMVI melanoma, 62.6%; with SK-MEL-28 melanoma, 115%; in the assay with SK-MEL-2 melanoma, 96.9%.

Take `Cc1cc(C)c2c(c1)N1OC(C2)C[C@H]1/C=C/c1ccccc1` (some centres not stated): the growth in the assay with K-562 leukemia is 88.2%; in the assay with MALME-3M melanoma, 103%; in the assay on MDA-MB-231 breast, 101%; with RXF 393 renal, 115%; with SF-268 CNS it was 107%; in the assay on SF-295 CNS, 108%. Besides, the growth in the assay on SF-539 CNS is 111%; in the assay with UACC-257 melanoma it was 113%; in the assay with M14 melanoma, 104%; in the assay with HCT-15 colon it was 88.7%; with SNB-75 CNS, 109%; in the assay on SNB-19 CNS, 103%. For the same molecule, the growth was 107% in the assay on U251 CNS; 93.7% in the assay with SK-MEL-5 melanoma; 88% in the assay with UACC-62 melanoma; 94.4% in the assay on LOX IMVI melanoma; 104% in the assay with SK-MEL-28 melanoma.
